The values below come from PubChem BioAssay (NCI).

Molecules are shown by their SMILES. About 83,000 compounds went through this panel and 20% of them were active in at least one assay; those are over-represented in the sample as a whole.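 Method: cells in 96-well plates; compound added at one concentration; 48 h incubation; percent growth measured; values under 10 scored active.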 Values without a mark were called inactive. Activity calls are given as the source filed them.

Among the test systems are SK-MEL-2 melanoma; EKVX NSCLC; SN12C renal; UO-31 renal; TK-10 renal; ACHN renal; CAKI-1 renal; A498 renal; CCRF-CEM leukemia; MOLT-4 leukemia.
Holding throughout (experiment): NCI-60 one-dose screen, 48 h (100 = growth as untreated, 0 = no growth, -100 = all killed)
Settings in all cases: 10 µM unless noted

Consider `CC(C)Sc1nc(-c2ccccc2)c(C#N)c(N2CCOCC2)n1`, for which the growth in the test with SK-MEL-2 melanoma is 128%; in the test on EKVX NSCLC, 69.8%; with SN12C renal it was 28.1%; in the test with UO-31 renal, 17.9%; in the test with TK-10 renal, 106%; with ACHN renal, -6.39% (active). The growth in the test on CAKI-1 renal is 52.1%; with A498 renal, 65.6%; in the test on CCRF-CEM leukemia, 75.3%; with MOLT-4 leukemia it was 93.5%.
For the molecule `O=C(Nc1ccccc1)Nc1nc2ccc([N+](=O)[O-])cc2[nH]1`, the growth is 53.9% in the test on SK-MEL-2 melanoma; 43.6% in the test on EKVX NSCLC; 62.7% in the test with SN12C renal; 44.2% in the test with UO-31 renal; 39.1% with TK-10 renal; 37.6% in the test with ACHN renal. The growth with CAKI-1 renal is 27.1%; with A498 renal it was 11.1%; in the test on CCRF-CEM leukemia it was 52.2%; with MOLT-4 leukemia it was 55.7%.
With `N#C/C(=C\c1ccc(-c2ccc(Cl)c(Cl)c2)o1)C(=O)Nc1ncc(Cc2ccc(Cl)cc2)s1`, the growth was 87.9% in the test on SK-MEL-2 melanoma; 32.2% with EKVX NSCLC; 12% in the test with SN12C renal; 24.9% in the test on UO-31 renal; 68.5% with TK-10 renal; 59.1% with ACHN renal. In addition, the growth with CAKI-1 renal is 57.4%; in the test with A498 renal, 40.9%; in the test with CCRF-CEM leukemia, 31.9%; in the test on MOLT-4 leukemia it was 58.6%.
As for `Oc1ccc(-c2nc3ccc(/C(=N\N=C\c4ccc(Cl)cc4)c4ccccc4)cc3[nH]2)cc1`, the growth with SK-MEL-2 melanoma is 90.6%; in the test on EKVX NSCLC, 98.9%; with SN12C renal, 83.5%; in the test on UO-31 renal, 63.5%; with TK-10 renal it was 105%; in the test with ACHN renal it was 86.8%. The growth is 76.1% in the test with CAKI-1 renal, 65.7% in the test on A498 renal, 21.6% with CCRF-CEM leukemia and 57% with MOLT-4 leukemia.
With `O=S(=O)(NCCCNc1nccc(-c2[nH]c(-c3ccccc3)nc2-c2ccc(F)c(O)c2)n1)c1cccc(F)c1`, the growth with SK-MEL-2 melanoma is 39.2%; in the test on EKVX NSCLC, 99.8%; with SN12C renal, 99.1%; with UO-31 renal, 139%; in the test with TK-10 renal, 134%; with ACHN renal it was 93.2%. For the same molecule, the growth was 95.5% in the test with CAKI-1 renal, 93.5% in the test with A498 renal, 37% in the test on CCRF-CEM leukemia and 44.3% with MOLT-4 leukemia.
`COc1cccc2c1[C@H](OC)[C@]13O[C@@]1(C2=O)[C@H](O)[C@H](C)[C@@](O)(C(=O)[C@@H]1O[C@H]1C)[C@@H]3O`: the growth in the test on SK-MEL-2 melanoma was -55.7% (active); in the test with EKVX NSCLC, -39.5% (active); with SN12C renal it was -8.82% (active); with UO-31 renal it was -16.1% (active); in the test on TK-10 renal it was -22.6% (active); in the test with ACHN renal, 1.83% (active). Moreover, the growth in the test on CAKI-1 renal was -23.4% (active); in the test with A498 renal, -82.4% (active); in the test on CCRF-CEM leukemia, -20.3% (active); with MOLT-4 leukemia, -39.8% (active).
Regarding `O=C(/C=C/c1cccc(Br)c1)c1cccc(OCCCCOc2cccc(C(=O)/C=C/c3cccc(Br)c3)c2)c1`, the growth in the test on SK-MEL-2 melanoma was 104%; with EKVX NSCLC, 101%; with SN12C renal, 99.7%; in the test on UO-31 renal, 91.4%; with TK-10 renal, 115%; with ACHN renal, 101%. Moreover, the growth in the test on CAKI-1 renal was 100%; with A498 renal, 113%; with CCRF-CEM leukemia, 105%; with MOLT-4 leukemia, 90.4%.
As to `Cc1[nH]c(C(=O)Nc2ccc(S(=O)(=O)N3CCCCC3)cc2OCCOCCOCCOCCOCCOCCOCCOCCOCCOc2cc(S(=O)(=O)N3CCCCC3)ccc2NC(=O)c2[nH]c(C)c3c2CCCCC3=O)c2c1C(=O)CCCC2`, the growth in the test with SK-MEL-2 melanoma is -11.7% (active); in the test with EKVX NSCLC, 44%; with SN12C renal it was 23.1%; in the test with UO-31 renal, 40.5%; in the test with TK-10 renal, 8.54% (active); in the test on ACHN renal, 67.5%. For the same molecule, the growth in the test with CAKI-1 renal is 15.9%; with A498 renal, -42.9% (active); in the test on CCRF-CEM leukemia it was 38.4%; with MOLT-4 leukemia it was 11.8%.
As for `Oc1[nH]c2ccc(Cl)cc2c1N=Nc1nc(N=Nc2c(O)[nH]c3ccc(Cl)cc23)nc(N2CCCCC2)n1`, the growth is 86.7% with SK-MEL-2 melanoma; 50.8% in the test with EKVX NSCLC; 42.5% in the test on SN12C renal; 86.7% in the test with UO-31 renal; 121% with TK-10 renal; 88.6% in the test on ACHN renal. Moreover, the growth with CAKI-1 renal is 88.1%; in the test with A498 renal it was 94.2%; in the test with CCRF-CEM leukemia it was 9.81% (active); in the test on MOLT-4 leukemia, 22.1%.
`Cc1ccc(CSC2=C(Cl)CN(c3ccc(Cl)cc3)C2=O)cc1`: the growth in the test on SK-MEL-2 melanoma was 104%; in the test on EKVX NSCLC it was 104%; in the test on SN12C renal, 104%; in the test with UO-31 renal, 78.6%; in the test on TK-10 renal, 115%; in the test with ACHN renal, 107%. The growth in the test on CAKI-1 renal is 94.5%; in the test on A498 renal, 113%; in the test with CCRF-CEM leukemia, 106%; with MOLT-4 leukemia, 110%.
Take `O=S(=O)(NCCCNc1nccc(-c2[nH]c(-c3ccccc3)nc2-c2ccc(F)c(O)c2)n1)c1cccc2ccccc12`: the growth with SK-MEL-2 melanoma is 17.1%; in the test with EKVX NSCLC, 82%; in the test on SN12C renal, 63.2%; with UO-31 renal, 75.2%; in the test with TK-10 renal it was 72.5%; in the test on ACHN renal, 59.6%. The growth in the test with CAKI-1 renal is 77.2%; in the test with A498 renal, 73.1%; with CCRF-CEM leukemia it was 17%; in the test with MOLT-4 leukemia it was 31.4%.
Regarding `Brc1cccc(-c2cc(-c3cnc4c(c3)OCCO4)n[nH]2)c1`, the growth in the test on SK-MEL-2 melanoma is 52.1%; with EKVX NSCLC it was 50.4%; with SN12C renal, 62.8%; with UO-31 renal, 51%; in the test on TK-10 renal it was 89.9%; in the test with ACHN renal it was 51.6%. Besides, the growth in the test on CAKI-1 renal was 51.8%; with A498 renal, 50.6%; in the test with CCRF-CEM leukemia it was 36.7%; in the test on MOLT-4 leukemia it was 34.1%.
